A selection: hits, their analogues and other compounds. The true share with any hit is near 8%.
TSHR antagonist: Antagonists of the Thyroid Stimulating Hormone Receptor: HTS campaign | Thyrotropin receptor (Homo sapiens), P16473 | activity change, negative = inhibition, % at 11.5 µM | 330,000 compounds, 0.2% hits | TSHR-expressing cells, TSH-stimulated cAMP HTRF, 2 h; hits give low values | AID 504810, 2011;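 active = activity change below a set negative limit, meaning inhibition stronger than a set level, cut at about -70% in these data; inconclusive = activity change between two set negative limits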
Target sequence (P16473 whole entry, looked up): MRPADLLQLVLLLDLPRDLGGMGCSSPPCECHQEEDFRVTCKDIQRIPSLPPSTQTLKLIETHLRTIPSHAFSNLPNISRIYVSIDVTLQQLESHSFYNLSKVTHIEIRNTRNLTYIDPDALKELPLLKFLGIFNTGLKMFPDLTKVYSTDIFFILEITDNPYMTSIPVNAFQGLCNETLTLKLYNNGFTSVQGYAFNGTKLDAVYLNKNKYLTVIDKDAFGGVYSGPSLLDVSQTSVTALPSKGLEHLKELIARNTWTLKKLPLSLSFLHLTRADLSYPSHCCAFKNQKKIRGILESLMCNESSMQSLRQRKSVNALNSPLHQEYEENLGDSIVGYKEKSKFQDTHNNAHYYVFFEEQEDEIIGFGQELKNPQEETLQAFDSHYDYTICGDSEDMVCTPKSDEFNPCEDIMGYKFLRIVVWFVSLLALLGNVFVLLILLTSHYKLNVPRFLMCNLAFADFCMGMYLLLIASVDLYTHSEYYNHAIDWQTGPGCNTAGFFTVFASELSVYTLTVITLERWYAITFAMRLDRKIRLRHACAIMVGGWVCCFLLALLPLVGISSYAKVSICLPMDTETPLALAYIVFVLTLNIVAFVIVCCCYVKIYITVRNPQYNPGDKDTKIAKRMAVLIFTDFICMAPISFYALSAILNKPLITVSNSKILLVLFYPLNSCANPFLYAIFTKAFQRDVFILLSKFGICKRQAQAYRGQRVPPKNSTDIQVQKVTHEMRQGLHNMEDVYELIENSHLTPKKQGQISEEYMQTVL
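TSHR-expressing cells were treated with compounds, then stimulated with TSH at EC80 (4nM final) for 2 hours at 37 deg C. Cellular cAMP was measured by HTRF competition between lysate cAMP and cAMP-d2 for a cryptate-labelled anti-cAMP antibody.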
ELG1 DNA repair: qHTS screen for small molecules that inhibit ELG1-dependent DNA repair in human embryonic kidney (HEK293T) cells expressing luciferase-tagged ELG1. HEK293T ELG1-luciferase reporter, luminescence, 16 h; DNA damage induced by 5-fluorouridine. Potency, µM (doses to about 46.1 µM), for inactives: at the highest dose activity change, negative = inhibition, actives largely listed as inhibitors. 330,000 compounds, 2.3% hits. AID 504467, 2011; note: potency is the fitted concentration of half-maximal effect; nearly all actives have a fitted effect of over 55% in size
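Luminescence from the luciferase reporter, measured 30 min after ONE-Glo reagent at room temperature, was the read-out. Beforehand, 2,000 cells per well were exposed for 16 hr at 37 °C to 5-fluorouridine together with compound or vehicle.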
FBPA coupling cs: qHTS Assay for Inhibitors of Fructose-1,6-bisphosphate Aldolase from Giardia Lamblia: Coupling assay counterscreen | coupling enzyme system counterscreen, AmpLite Red fluorescence | activity change, negative = inhibition, % at 58.2 µM, hits read low | 290,000 compounds, 0.67% hits; in the data active = activity change below about -30%
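First, compound is pin-transferred into glyceraldehyde-3-phosphate coupling-enzyme reagent at 57.5 uM final and held 10 min at RT. Next, substrate, coupling system and AmpLite Red are added. After 20 min RT, fluorescence (525/598 nm) is read.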
RORgamma inh: qHTS for inhibitors of ROR gamma transcriptional activity; Nuclear receptor ROR-gamma (Mus musculus), P51450; Drosophila S2 Gal4-RORgamma UAS-luciferase reporter, 20 h; Potency, µM (highest dose often 53.6 µM), without a hit: at the highest dose activity change, negative = inhibition, most hits filed as inhibitors; 310,000 compounds, 5.4% hits; AID 2551, 2010; note: potency is the fitted concentration of half-maximal effect; nearly all actives have a fitted effect of over 60% in size
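Compounds are pin-transferred onto Drosophila Schneider cells expressing a copper-inducible Gal4–ROR gamma transactivation domain fusion. After 1 hr, copper sulfate is added to 700 uM final; luciferase is read 20 hr later.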
VP16 counter: VP16 counterscreen qHTS for inhibitors of ROR gamma transcriptional activity. Drosophila S2 Gal4-VP16 UAS-luciferase, luminescence, 20 h. 310,000 compounds, 3.5% hits. Potency, µM (titrated, usually from 53.6 µM), for the others: at the highest dose activity, negative = inhibition, hits mostly inhibitors. AID 2546, 2010;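 note: Gal4-VP16 expression switched on by copper sulfate through the metallothionein promoter; potency is the fitted concentration of half-maximal effect; nearly all actives have a fitted effect of over 50% in size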
* hit, by the source's call; ? = inconclusive; . = not tested or not shown; [ ] = another dose, or the depositor's remark. Unless noted, calls come from the whole dose curve; as a rule, active = well fitted curve in the direction sought with a large enough effect; inconclusive = small, poorly fitted or top-dose-only effect, or another doubt; inactive = no such curve, though single readings can be large; an effect the other way counts as inactive or inconclusive. % is set by controls: 0 for no effect and ±100 for the full control effect.

SMILES	TSHR antagonist	ELG1 DNA repair	FBPA coupling cs	RORgamma inh	VP16 counter
CCc1ccccc1NC(=O)c1ccc(S(=O)(=O)N2CCCC2)cc1	-2	-2%	0	5%	-2%
S=C(NCc1ccco1)N1CCN(c2nc(-c3ccc(Cl)cc3)cs2)CC1	-34	?	-2	11µM*	?
O=C(N/N=C/c1cccs1)c1cccc(S(=O)(=O)Nc2ccc(Cl)cc2)c1	-1	5%	-1	4µM*	5.6µM*
CCn1c(O)c(N=N)c2ccccc21	-11	?	-1	16%	-19%
Cc1[nH]n(-c2ccccc2)c(=O)c1/C=C1\C=NN=C1c1ccccc1	-17	?	-19	11µM*	?
CC1(c2ccccc2)NC(=O)N(CC(=O)NCc2cccc(Cl)c2)C1=O (stereo not given)	42	-3%	-1	14%	-2%
Cc1ccc(C2=NN3C(C2)c2ccccc2OC32C(=O)Nc3ccccc32)cc1 (stereo not given)	-3	?	-8	13µM*	?
CCCCNc1nc(C)nc2c1nc(-c1ccccc1)n2CCN1CCCCC1	.	.	1	14µM*	-17%
O=C(O)c1c[nH]c(=S)n1-c1ccc(F)cc1	8	2%	-6	-22%	-16%
Cc1nc(C(=O)NCCC(C)C)sc1C1(C)CC(c2ccccc2)=NO1 (stereo not given)	21	13µM*	-1	-5%	1%
CC#CCOC(=O)c1c(C)nc2sc3c(c2c1N)CC[C@@H](O)C3	.	.	2	7.1µM*	?
COc1ccc(-n2cc(-c3ccc(Cl)cc3)[nH]c2=S)cc1	-1	?	0	-42%	4%
COc1ccc(CCn2c(C(C)C)nc3c(c(=O)c4ccccc4n3C)c2=O)cc1	-9	16µM*	-1	6%	-2%
Cc1ccc(S(=O)(=O)N2CCOC2CNC(=O)C(=O)NCc2ccc(Cl)cc2)cc1 (stereo not given)	-5	23µM*	.	22%	-1%
CCCNC(=S)N1CCC(NC(=O)c2ccc(C)cc2)CC1	-12	-16%	-2	2%	-12%
O=C(NC(=S)Nc1ccccc1N1CCOCC1)c1ccco1	9	1%	0	14µM*	14µM*
O=C1NC(=O)c2cc([N+](=O)[O-])ccc21	.	.	.	-17%	-17%
CCOC(=O)N1CCN(S(=O)(=O)c2cc(OCC(=O)NC3CCCCC3)c(C)cc2Cl)CC1	-7	18µM*	0	28%	10%
Cn1cccc1/C=N/NC(=O)c1cccc(OC(F)(F)C(F)F)c1	2	?	1	10µM*	?
c1ccc(-c2csc3ncnc(NCc4ccccn4)c23)cc1	-22	12µM*	0	-29%	?
COc1ccc(CNCCc2ccc([N+](=O)[O-])cc2)c(OC)c1OC	0	-17%	0	-15%	1%
N=C(N)SCc1cn(-c2ccccc2)nc1-c1ccc(Br)cc1	-8	6%	0	11µM*	?
Cc1ccc(C)c(-n2c(-c3ccncc3)n[nH]c2=S)c1	-3	-2%	2	10µM*	-28%
COc1ccc(C(C)NC(=S)NCc2ccc(F)cc2)cc1 (stereo not given)	17	3%	0	5.6µM*	1µM*
CC1=NN(C(=O)c2ccc(C)o2)C(O)(c2ccccc2)C1 (stereo not given)	-7	29%	1	3.2µM*	6.3µM*
SMILES	TSHR antagonist	ELG1 DNA repair	FBPA coupling cs	RORgamma inh	VP16 counter
CCN1CCN(C2=NC(=O)/C(=C/c3ccc(C)o3)S2)CC1	-6	0%	-34*	1%	4%
Cc1ccc(-n2c(=S)[nH]c3nc4c(cc3c2=O)COC(C)(C)C4)cc1	-6	7%	0	3.5µM*	?
COc1cc(NC(=O)c2cc([N+](=O)[O-])ccc2NC(=O)CN2CCN(c3ccccn3)CC2)cc(OC)c1	15	?	.	-23%	2%
CC1=NN(C(=O)c2ccco2)C(O)(c2ccccc2)C1 (stereo not given)	-6	-2%	2	1.8µM*	6.3µM*
O=C1Cc2c([nH]c3ccc(Br)cc23)-c2ccccc2N1	-6	.	2	-5%	25µM*
Cc1noc(C)c1-c1nccc(Nc2ccc(F)cc2)n1	.	.	1	?	5%
CC1CCCCN1S(=O)(=O)c1ccc(C(=O)Nc2nnc(-c3ccncc3)o2)cc1 (stereo not given)	2	?	-3	6%	8%
COc1ccc2nc(C)cc(N/N=C/c3ccc(F)cc3)c2c1	-19	?	-1	4µM*	5µM*
Cc1cc(OC(=O)c2cccc(Br)c2)c([N+](=O)[O-])c(=O)[nH]1	1	0%	-3	0%	-17%
CC1(C)Cc2c(sc3c2c(=N)n(Cc2ccco2)c(=O)n3Cc2ccc(Cl)cc2)CO1	-5	5.8µM*	-3	39%	-15%
O=C(CCc1ccccc1)NNC(=S)NC(=O)c1ccccc1	4	14%	-5	4.5µM*	?
COc1ccc(NS(=O)(=O)c2ccc3c(c2)OCCO3)cc1OC	-28	2.3µM*	-2	?	7.1µM*
COc1ccc(CCN(C)C2CCCN(C(=O)CCC(F)(F)F)C2)cc1OC (stereo not given)	19	1%	1	-12%	3%
O=C(COC(=O)CCS(=O)(=O)c1ccccc1)NC(=O)c1ccc(OC(F)F)cc1	6	7%	.	.	.
COc1ccc(CNC(=S)NCc2ccc(F)cc2)cc1OC	1	?	1	-42%	?
NC(=S)N=Nc1c(O)n(CC(=O)Nc2ccccc2)c2ccccc12	1	-3%	-1	?	-15%
N#C/C(=N\Nc1ccc([N+](=O)[O-])cc1)C(N)=S	-45	?	-1	?	13µM*
Cc1ccc(N(C)S(=O)(=O)c2cc(-c3cnc(C4CC4)o3)ccc2C)cc1	-29	16µM*	1	21%	?
O=C(COC(=O)c1ccccc1OC(F)F)Nc1ccc2[nH]c(=O)[nH]c2c1	-2	3%	.	.	.

Source: PubChem
